Data from ChEMBL document CHEMBL3433997, “St. Jude Leishmania screening dataset” (2016).

Key:
Assay type in all cases: functional
[1] = target: Solute carrier family 2, facilitated glucose transporter member 1 (Homo sapiens) (UniProt P11166); test: ST_JUDE_LEISH: Cytotoxicity at 2uM final concentration against transgenic Leishmania Mexicana promastigotes LmGLUT1 that are glucose transport deficient and complemented with the human glucose transporter GLUT1. Activity is measured by DNA content using SYBR green in vitro
Chain of Solute carrier family 2, facilitated glucose transporter member 1 (Homo sapiens) (P11166 whole entry): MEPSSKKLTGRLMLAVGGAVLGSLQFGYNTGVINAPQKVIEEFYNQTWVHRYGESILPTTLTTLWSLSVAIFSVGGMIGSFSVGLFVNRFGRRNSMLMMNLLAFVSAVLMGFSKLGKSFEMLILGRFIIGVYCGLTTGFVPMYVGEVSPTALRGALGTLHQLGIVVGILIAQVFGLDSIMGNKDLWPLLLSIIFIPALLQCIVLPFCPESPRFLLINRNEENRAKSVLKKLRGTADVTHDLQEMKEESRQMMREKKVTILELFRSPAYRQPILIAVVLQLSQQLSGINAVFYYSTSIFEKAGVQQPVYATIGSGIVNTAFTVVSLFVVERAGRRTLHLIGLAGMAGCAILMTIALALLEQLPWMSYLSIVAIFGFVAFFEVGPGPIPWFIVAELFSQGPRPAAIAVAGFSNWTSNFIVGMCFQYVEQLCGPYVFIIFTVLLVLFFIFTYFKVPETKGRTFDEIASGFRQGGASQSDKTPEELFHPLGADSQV

[2] = target: Hexose transporter 1 (Plasmodium falciparum) (UniProt O97467); test: ST_JUDE_LEISH: Cytotoxicity at 2uM final concentration against transgenic Leishmania Mexicana promastigotes LmPfHT that are glucose transport deficient and complemented with the Plasmodium falciparum hexose transporter. Activity is measured by DNA content using SYBR green in vitro
[3] = target: Glucose transporter (Leishmania mexicana) (UniProt O61059); test: ST_JUDE_LEISH: Cytotoxicity at 2uM final concentration against transgenic Leishmania Mexicana promastigotes LmGT2 that are glucose transport deficient and complemented with the L. Mexicana glucose transporter 2. Activity is measured by DNA content using SYBR green in vitro

Row | SMILES | inhibition [1] | inhibition [2] | inhibition [3]
1 | Cc1cc(C(=O)Nc2ccc3c(c2)CCN3C2CCN(Cc3cccc4cc[nH]c34)C2)no1 (stereo unspecified) | 2.23% | 1.71% | 3.09%
2 | CNc1ccc(CNCc2cccc(-c3ccc(-c4nc5cc(C(F)(F)F)ccc5[nH]4)cc3)c2)cc1 | -1.26% | 1.48% | 1.39%
3 | Nc1c2ccccc2nc2cc(Cl)ccc12 | 3.29% | 1.91% | 1.91%
4 | O=C1CC(C(=O)O)CC(=O)N1 | -3.7% | -2.75% | -0.61%
5 | CC1CCC2(CC1)NC(N)=NC(=N)N2OCCCCCCCCO (stereo unspecified) | 6.99% | 4.43% | 2.52%
6 | COc1ccc(N2C(N)=NC(N)=NC2(C)C)cc1OC | 3.76% | 5.41% | 5.83%
7 | CC1CN(Cc2cccc(-c3ccc(-c4nc5cc(F)ccc5[nH]4)cc3)c2)CC(C)O1 (stereo unspecified) | 3.14% | 1.73% | 2.23%
8 | Cc1cc(N[C@@H](Cc2ccccc2)C(=O)NCc2cccs2)nc(NCCOc2ccccc2)n1 | 8.74% | 10.4% | 5.27%
9 | CS(=O)(=O)CCNCc1ccc(-c2ccc3c(Nc4ccc(Oc5ccccn5)cc4)ccnc3c2)o1 | 1.24% | -0.28% | 2.55%
10 | CON(C)C(=O)[C@@H](CCCCNC(=O)OCc1ccccc1)NC(=O)OC(C)(C)C | -0.81% | -1.84% | -1.83%
11 | Cc1ccc(S(=O)(=O)N2CCN(C(=O)c3cc(-c4ccccc4)n[nH]3)CC2)cc1 | 4.96% | 2.9% | 2.37%
12 | O=C(Cc1ccc(NC(=O)c2ccc(O)c(-c3ccc(Cl)c(Cl)c3)c2)cc1)NCCN1CCOCC1 | -2.69% | -1.17% | -1.61%
13 | Cc1cccc2nc(-c3ccc(-c4cccc(CN5CC(C)OC(C)C5)c4)s3)[nH]c12 (stereo unspecified) | 7.69% | 6.31% | 4.91%
14 | COc1ccc(-c2ccc(CNC(=O)c3cccc(C#N)c3)c(F)c2)cc1CN1CCCN(C)CC1 | 0.77% | -4.93% | 0.55%
15 | COc1ccccc1N(C)CCNc1cc(C)nc(Nc2ccc(C)cc2)n1 | 8.84% | 7.28% | 1.83%
16 | O=C(Nc1ccc(OC2CCN(Cc3ccc(F)cc3)CC2)cc1)c1cccs1 | -0.82% | 0.37% | -2.79%
17 | O=C(Nc1ccc(Cn2ncc(N3CCCNCC3)c(Cl)c2=O)cc1)Nc1cc(F)cc(C(F)(F)F)c1 | 2.7% | 3.7% | 0.99%
